# Screen size: about 96,000 compounds; about 20,000 (21%) were called active. Not all results are given here. Unmarked numbers belong to inactive results.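 Rule for the calls: active = CYP2C19 inhibition above a set limit at 5 µM in the primary screen (cut at about 50% in these data); inactive = the rest.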
# Target: Cytochrome P450 2C19 (Homo sapiens) (UniProt P33261)
# Test: blockers of cytochrome P450 2C19 activity – biochemical, luminescence, ADME assay, primary screen (AID 778);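 note: plate controls were negative control wells for no effect and 2.5 mM tranylcypromine positive control for full effect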
# Conditions: CYP2C19 Supersomes, luciferin-H EGE luminescence, 30 min; at 5 µM; stronger effect = higher value
# Sequence of Cytochrome P450 2C19 (Homo sapiens) (P33261 whole entry, looked up): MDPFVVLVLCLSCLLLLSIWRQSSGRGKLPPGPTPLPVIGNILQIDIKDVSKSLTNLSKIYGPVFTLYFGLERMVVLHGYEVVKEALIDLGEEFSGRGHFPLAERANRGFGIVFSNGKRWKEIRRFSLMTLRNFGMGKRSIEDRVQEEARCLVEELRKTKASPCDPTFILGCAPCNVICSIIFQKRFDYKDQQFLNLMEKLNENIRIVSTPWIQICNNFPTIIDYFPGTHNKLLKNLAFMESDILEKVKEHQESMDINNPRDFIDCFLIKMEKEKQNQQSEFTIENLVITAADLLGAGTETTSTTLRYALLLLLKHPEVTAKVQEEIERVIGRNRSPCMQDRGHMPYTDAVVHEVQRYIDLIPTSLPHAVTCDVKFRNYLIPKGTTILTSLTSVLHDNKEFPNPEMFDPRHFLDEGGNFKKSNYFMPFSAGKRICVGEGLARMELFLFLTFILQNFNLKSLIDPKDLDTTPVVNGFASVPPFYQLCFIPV
row,SMILES,inhibition
1,CS(=O)(=O)N1CCCC(C(=O)N2CCOCC2)C1 (configuration not stated),-12.2%
2,COc1ccc(CCNc2ncnc3nc[nH]c23)cc1OC,5.8%
3,Cc1ccc(C(=O)N2CCN(C3CCCCC3)CC2)s1,52.8% (active)
4,COc1ccc(OC)c(CN2C(=O)CCC2(C)C(=O)NC2CCCCCC2)c1 (configuration not stated),18.1%
5,Cc1noc(C)c1C(=O)NC(C)c1ccc2c(c1)OCO2 (configuration not stated),64.5% (active)
6,CCCC(=O)C1=C(N(C)c2ccccc2)CC(C)(C)C(C(=O)OC)C1=O (configuration not stated),14.5%
7,COC(=O)c1ccccc1NC(=O)c1ccccc1NS(C)(=O)=O,62.7% (active)
8,CN(C(=O)c1ccccn1)c1nnc(-c2ccccn2)s1,1.1%
9,O=C(CCc1ccccc1)Nc1cccc(-c2nnc(-c3ccco3)o2)c1,18.2%
10,Cc1ccccc1-c1nnn(CC(=O)c2ccc(S(=O)(=O)N3CCCC3)cc2)n1,14.5%
11,C#CC(C)(C)NC(=O)CSc1nc2c(c(=O)n(C)c(=O)n2C)n1CCCC,-7.1%
12,Cc1nc2ccccc2cc1O,0.7%
13,CC(=O)Nc1cc2ccc(OC(C)=O)cc2oc1=O,8%
14,Cc1ccc(CCNC(=O)C2CCN(S(=O)(=O)N3CCCC3)CC2)cc1,12.2%
15,O=C(CSc1nnc(-c2ccccc2)o1)N1CCOCC1,-12.3%
16,CCC1C(C#N)=C(SC)NC2=C1C(=O)CC(C)(C)C2 (configuration not stated),12.7%
17,CC(C)CNC(=O)C1CCCN(S(=O)(=O)c2ccc(-n3cnnn3)cc2)C1 (configuration not stated),-17.5%
18,CCOC(=O)C1=C(O)CSC1=Nc1cccc(Cl)c1,9.1%
19,Cc1ccc(NC(=O)C2CCCN(S(=O)(=O)c3c(C)noc3C)C2)c(C)c1 (configuration not stated),11.2%
20,Cc1ccc(NC(=S)NC(NC(=O)Cc2cccc3ccccc23)C(Cl)(Cl)Cl)cc1 (configuration not stated),49.5%
21,Cc1ncn(C23CC4CC(CC(O)(C4)C2)C3)n1,3.7%

row,SMILES,inhibition
1,Cc1ccc(C)n1C(Cc1ccccc1)C(=O)O (configuration not stated),8.1%
2,O=C(O)CCSc1nnc(-c2ccccc2)n1-c1ccccc1,1.2%
3,O=C(c1ccc2c(c1)OCO2)N1CCNc2ccccc2C1,16.6%
4,CCCCSc1nnc(-c2ccc(NC(=O)CC)cc2)n1C,21.4%
5,COc1ccc(-c2nc3ccccc3n2CCC(C)C)cc1OC,61.3% (active)
6,Cc1cccc(N(CC(O)CN(C)C)S(=O)(=O)c2ccccc2)c1 (configuration not stated),-5.2%
7,Cc1cc(C)cc(NC(=O)C2CCN(c3nc(C)cc(C)n3)CC2)c1,-2.3%
8,O=C(O)C1CC=C(Cl)CC1C(=O)NCc1ccccc1 (configuration not stated),2.3%
9,CCCCN1C(=O)/C(=C2/C=CC=CN2C)SC1=S,30.2%
10,CCOC(=O)c1cc2c(ccn2C)n1CC(=O)N1CCC(C)CC1,55.4% (active)
11,CC1=NN(C(C)C)C(=O)C1,-6.9%
12,COc1ccc(NC(=O)Nc2cccc3cccnc23)cc1,31%
13,O=C1CC(Cc2ccccc2)C(=O)N1c1ccc(Cl)cn1 (configuration not stated),59.4% (active)
14,O=C(Nc1ccc(Cl)cc1)N1CCc2[nH]c3ccccc3c2C1,13.4%
15,O=C(Cn1cnc2c(nnn2-c2ccccc2)c1=O)N1CCC(Cc2ccccc2)CC1,43.2%
16,CC(Sc1nncs1)C(=O)NCc1ccc2c(c1)OCO2 (configuration not stated),75.7% (active)
17,O=C(Nc1ccc2c(c1)OCCO2)C1CCCN(c2ncccn2)C1 (configuration not stated),1.1%
18,Cc1cc2c(cc1C)NC(c1ccccn1)C1=C(CC(C)(C)CC1=O)N2 (configuration not stated),1.3%
19,COc1ccc(N2CCN(C(=O)CSc3nnc4ncccn34)CC2)cc1,29.2%
20,COc1ccc(C(=O)Nc2ncc3c(n2)-c2ccccc2CC3)cc1,5.2%
21,Oc1ccccc1CNc1ncc(Br)cc1Br,39.4%

row,SMILES,inhibition
1,Cc1ccc(N2C(=O)c3ccccc3C2(O)c2ncc[nH]2)cc1 (configuration not stated),5.2%
2,CCOc1ccc(NC(=O)N2CCN(CC)CC2)cc1,-6.1%
3,CCn1ncc(C2=NOC(C(=O)N3CCN(c4ccccc4)CC3)C2)c1C (configuration not stated),-20.9%
4,CCn1c(SCC(=O)Nc2cc(C)ccc2C)nnc1-c1cnccn1,71.7% (active)
5,CCc1nc(C)ccc1OCC(=O)N(CC)CC,0.2%
6,CCOc1ccc(Nc2nc(Cc3nnc(SCC(=O)NC4CCCC4)n3C)cs2)cc1,53.4% (active)
7,Clc1ccccc1CSc1nnc(-c2ccco2)c(-c2ccco2)n1,31.1%
8,Cc1ccc2oc(=O)c3cnn(CC(=O)N4CCN(c5ccccn5)CC4)c3c2c1,10.9%
9,O=C1CCCc2c1nc(-c1cccc(Cl)c1)n2O,-3.8%
10,Cc1c(C(=O)N2CC(C)OC(C)C2)sc2nc(-c3ccccc3)cn12 (configuration not stated),3.7%
11,CC(C)c1cc(C(=O)O)n[nH]1,-11.8%
12,Cc1ccc(S(=O)(=O)Nc2ccc3ncccc3c2)cc1,89.8% (active)
13,COc1ccc(CC(=O)n2nc(-c3cccnc3)nc2N)cc1,22.6%
14,COc1ccccc1CNCc1cccs1,31.8%
15,COc1ccc(OC)c(C2N(c3ccccn3)C(=O)C3CCCN32)c1 (configuration not stated),-2.4%
16,CC(=NCc1ccco1)c1c(C(F)(F)F)[nH]n(-c2nc3ccccc3s2)c1=O,28.3%
17,CCOC(=O)c1cccc(NC(=O)C2CCCN(S(=O)(=O)c3cnc[nH]3)C2)c1 (configuration not stated),58.5% (active)
18,Cc1cc(C)c2c(c1)cc(C)c1nnc(SCC(=O)Nc3cc(C)on3)n12,12.6%
19,CCOC(=O)Nc1ccccc1N1C(=O)c2ccccc2C1=O,1.6%
20,CC(C)C(=O)NC(=S)Nc1ccccc1F,25.4%
